EWS-Fli block: EWS/Fli transcriptional activity inhibition; A673 NR0B1-luciferase reporter, viability-normalised; inhibition, % at 12.6 µM; hit rate 0.67% among 350,000; AID 651661;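 active means mean inhibition of at least 50% after viability correction, with every replicate also passing that limit; inconclusive means mean reaches 50% but only one of two replicates passes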;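 further: firefly luciferase signal divided by Alamar Blue viability fluorescence both relative to DMSO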
INS-1E GSIS act: primary screen for activators of insulin secretion dependent on glucose, INS-1E cells, GLuc reporter luminescence; AID 743287; hit rate 0.61% among 370,000; activation, % at 16.6 µM; INS-1E GLuc reporter insulin secretion, 2-3 h;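 active means lowest replicate activation of at least 40%, so every replicate reaches that level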
PAX8 inh HTS: inhibitors of PAX8 transcriptional activity in RMG-I cells. RMG-I TPO-luciferase reporter, SteadyGlo, 24 h. inhibition, % at 12.6 µM. hit rate 1.2% among 360,000;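 active means mean replicate inhibition at least 60% with every replicate also reaching 60%; inconclusive means only one of the two criteria is met; inactive means mean below 60% and not all replicates reaching 60%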;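 further: luciferase light reporting Pax8 driven TPO promoter activity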
miR122 inh: inhibitors of miR-122 in Huh7 cells. AID 602342. activation (reporter increase), % at 12.5 µM. Huh7 miR-122 Renilla luciferase sensor, 48 h; neutral wells = 0, positive control = 100. hit rate 0.3% among 340,000;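 active means mean replicate activation score at least 90 and every replicate individually at or above 90; inconclusive means only one of the two criteria met; inactive means neither criterion met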;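 further: higher luciferase means less miR-122 activity so hits act as miR-122 inhibitors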
Statin myotox sup: suppression of simvastatin myotoxicity; C2C12 myotubes + simvastatin, ATP luminescence, 48 h; scaled: DMSO 0, geranylgeraniol control 100; rescue of ATP level, % at 7.49 µM; hit rate 0.78% among 330,000; AID 602340;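 active means mean ATP rescue above about 67%, or every replicate alone reaching that limit, limit read from the data, passing the limit was not always enough; inconclusive means no clear call, values can overlap the other calls; inactive means mean under the limit and some replicate under it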;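 further: myotubes were challenged with 10 µM simvastatin during compound exposure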
HIV Env fusion: blocks HIV Env-driven cell-cell fusion; hit rate 1.1% among 360,000; HeLa-JRFL Env/CEM21 cell fusion, luciferase; inhibition, % at 12.3 µM;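 active means mean replicate inhibition score of at least 50 and every replicate individually at or above 50; inconclusive means only one of the two criteria met; inactive means mean below 50 and not all replicates reaching 50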
Large screens that a line does not name were inactive; ! = not confirmed by another sample; [ ] = another dose, or the depositor's remark. Compounds with a hit are over-represented: about 3.1% of the library has one in this group of screens.

CCCCC(=O)NC(c1ccc(C(C)C)cc1)c1ccc2cccnc2c1O (configuration not stated)	PAX8 inh HTS 85 (no result: miR122 inh)
CCCC#Cc1ccc([C@@H]2[C@@H](C#N)N(C(=O)C3CCCCC3)[C@H]2CO)cc1	PAX8 inh HTS 83 (no result: miR122 inh)
COc1cccc(-c2nnc3n2N=C(C(C)(C)C)CS3)c1	HIV Env fusion 112 (no result: EWS-Fli block, INS-1E GSIS act)
Cc1ccc(S(=O)(=O)N(C)C[C@@H]2OCCCC[C@H](C)Oc3ccc(NS(=O)(=O)c4ccc(Cl)cc4)cc3C(=O)N([C@@H](C)CO)C[C@@H]2C)cc1	PAX8 inh HTS 68
O=C(C[C@@H]1C=C[C@@H](NC(=O)CC2CC2)[C@H](CO)O1)NCc1ccc(Cl)cc1	HIV Env fusion 55[16.7 µM] (no result: miR122 inh)
Cc1ccc(C(C)C)c(OCc2ccc(C(=O)N/N=C/c3ccc(C(=O)O)cc3)cc2)c1	none (no result: miR122 inh, Statin myotox sup)
Cc1ccc2nc(-c3ccc(-c4cccc(Cl)c4)cc3)c(NCc3ccccc3)n2c1	Statin myotox sup 85
CCOCCOC(=O)c1[nH]c2c(c1C)C(=O)CC(c1ccccc1)C2 (configuration not stated)	EWS-Fli block inconclusive, PAX8 inh HTS 81.9
Cc1noc(C)c1NC(=O)Nc1ccc2c(c1)CC(=O)N([C@H](C)CO)C[C@@H](C)[C@@H](CN(C)S(=O)(=O)c1cccs1)O2	none
CNC[C@@H]1Oc2ccc(NS(=O)(=O)c3cccs3)cc2C(=O)N([C@H](C)CO)C[C@H]1C	none (no result: PAX8 inh HTS, HIV Env fusion)
C[C@@H]1CN([C@H](C)CO)C(=O)Cc2cc(NS(=O)(=O)c3ccc(Cl)cc3)ccc2O[C@H]1CN(C)Cc1ccccc1	Statin myotox sup 96
CCOc1ccc(N(C)S(=O)(=O)c2ccc3[nH]cc(C(=O)NCCOC)c(=O)c3c2)cc1	INS-1E GSIS act 66
COc1ccccc1-c1cn(CC[C@@H]2CC[C@H](NC(=O)NC(C)C)[C@@H](CO)O2)nn1	none (no result: miR122 inh)
C[C@H](CO)N1C[C@H](C)[C@H](CN(C)C)Oc2ccc(NC(=O)C3CCCCC3)cc2CC1=O	none
Oc1cccc(C(Nc2nccs2)c2ccc3cccnc3c2O)c1 (configuration not stated)	PAX8 inh HTS 75 (no result: miR122 inh, Statin myotox sup)
C[C@@H]1CN([C@@H](C)CO)C(=O)c2cc(NC(=O)C3CCCCC3)ccc2O[C@H]1CN(C)C(=O)Nc1ccccc1	none (no result: HIV Env fusion)
COC(=O)[C@H](Cc1ccccc1)NC(=O)Cn1cnc(C(=O)Nc2ccc(C)c(C)c2)n1	HIV Env fusion 69
Cc1ccc(COc2cccc3c2CCN(Cc2ccc(F)cc2)C3=O)cc1	none (no result: miR122 inh, Statin myotox sup)
O=C(C[C@H]1CC[C@@H]2[C@H](COC[C@@H](O)CN2C(=O)Nc2ccccc2)O1)NCCCN1CCOCC1	none (no result: HIV Env fusion)
C[C@@H]1CN([C@H](C)CO)C(=O)c2cc(NC(=O)CCC(F)(F)F)ccc2O[C@@H]1CN(C)C(=O)Nc1cccc2ccccc12	none
CCOC(=O)c1[nH]c2c(c1C)C(=O)CC(c1ccc(OCC)c(OC)c1)C2 (configuration not stated)	none (no result: EWS-Fli block, INS-1E GSIS act, PAX8 inh HTS, HIV Env fusion)
Cc1nnc(N2CCCC(C(=O)NCc3cccc(F)c3)C2)c2nn(-c3ccccc3)c(C)c12 (configuration not stated)	PAX8 inh HTS 65 (no result: EWS-Fli block)
CCN=C1S/C(=C\c2cn(CC(=O)NCc3ccco3)c3ccccc23)C(=O)N1CC	PAX8 inh HTS 78.3
CCOC(=O)N1CCN(c2ccccc2O)CC1	Statin myotox sup 124 (no result: EWS-Fli block, INS-1E GSIS act)
COCC(=O)Nc1ccc2c(c1)[C@H]1C[C@H](CC(=O)NCc3ccccc3)O[C@H](CO)[C@H]1O2	none
Cc1ccc(S(=O)(=O)Nc2ccc3c(c2)C(=O)N([C@@H](C)CO)C[C@H](C)[C@H](CN(C)C(=O)Nc2ccc(F)cc2)O3)cc1	none (no result: HIV Env fusion)
COc1ccc(S(=O)(=O)Nc2ccc3c(c2)C(=O)N([C@H](C)CO)C[C@@H](C)[C@H](CN(C)C(=O)Cc2ccccc2)OCCCC[C@H](C)O3)cc1	none (no result: Statin myotox sup)
CC1=NC(C#N)=C(C#N)NC(C)(C)C1	none
C[C@@H]1CN([C@H](C)CO)C(=O)Cc2cc(NC(=O)Cc3cn(C)c4ccccc34)ccc2O[C@H]1CN(C)S(=O)(=O)c1ccccc1	none
C[C@@H]1CCCCO[C@@H](CN(C)C)[C@@H](C)CN([C@@H](C)CO)C(=O)c2cc(NS(=O)(=O)c3ccccc3)ccc2O1	none
C[C@@H]1CN([C@H](C)CO)C(=O)c2cccc(NC(=O)Nc3ccc4c(c3)OCO4)c2O[C@H]1CN(C)CC1CCCCC1	none (no result: EWS-Fli block, PAX8 inh HTS, miR122 inh, Statin myotox sup, HIV Env fusion)
CNC(=O)CSc1nc2cccnc2n1-c1ccc(F)cc1	INS-1E GSIS act 78
CCCCCCOc1ccc(C(=O)NCCCn2ccnc2)cc1	none (no result: miR122 inh, Statin myotox sup)
O=C(NCCOC(=O)c1ccncc1)c1ccccc1	Statin myotox sup 86.6 (no result: EWS-Fli block, INS-1E GSIS act, PAX8 inh HTS, HIV Env fusion)
Cc1ccc(C(=O)N(c2ccccn2)C(C)c2ccco2)cc1C (configuration not stated)	Statin myotox sup 123 (no result: EWS-Fli block, INS-1E GSIS act)
CC=Cc1ccc2n(c1=O)C[C@H]1[C@H](CO)[C@@H](C(=O)N[C@H](C)c3ccccc3)[C@@H]2N1Cc1ccccc1 (mixture of isomers)	none (no result: miR122 inh, Statin myotox sup, HIV Env fusion)
COc1ccc(C#Cc2ccc3c(c2)O[C@H](CN(C)C(=O)Nc2cccc(OC)c2)[C@@H](C)CN([C@H](C)CO)S3(=O)=O)cc1	Statin myotox sup inconclusive (no result: PAX8 inh HTS)
CCCCC(=O)NC(c1ccccc1Cl)c1ccc2cccnc2c1O (configuration not stated)	PAX8 inh HTS 85
O=C(CSCc1ccc([N+](=O)[O-])cc1)NC1CC1	EWS-Fli block 83 (no result: miR122 inh, Statin myotox sup)
CCCN1[C@H](C(=O)OC)[C@@H](CO)[C@@H]2Cn3c(ccc(-c4cncnc4)c3=O)[C@@H]21	none (no result: miR122 inh)
Cc1ccccc1OCCCN1CCC(C(O)(c2ccccc2)c2ccccc2)CC1	none (no result: INS-1E GSIS act, miR122 inh, Statin myotox sup)
CNC(=O)c1cc(Oc2ccc(NC(=O)Nc3ccc(Cl)c(C(F)(F)F)c3)cc2)ccn1	PAX8 inh HTS 96, HIV Env fusion 62 (no result: INS-1E GSIS act)
COc1ccc(C)cc1NC(=O)CCNS(=O)(=O)c1ccc2c(c1)CC(C)N2C(C)=O (configuration not stated)	HIV Env fusion 79
CCOC(=O)N1CCC(n2c(SCC(=O)OCc3ccccc3)nc3ccsc3c2=O)CC1	HIV Env fusion 97 (no result: EWS-Fli block, PAX8 inh HTS)
O=C(CC1CC1)Nc1ccc2c(c1)[C@H]1C[C@H](CC(=O)N3CCc4ccccc4C3)O[C@H](CO)[C@H]1O2	none (no result: PAX8 inh HTS, HIV Env fusion)
COc1ccc(CCC(C)NC2CCCCCCC2)cc1 (configuration not stated)	none
CC1(C)CC(=O)C2=C(C1)N1C(=C(C#N)C2c2ccc(Cl)cc2)N=C(N)c2ccccc21 (configuration not stated)	PAX8 inh HTS 67.2
C=CCn1c(=O)c(C#N)cc2c(=O)n3ccccc3nc21	none (no result: EWS-Fli block, INS-1E GSIS act, PAX8 inh HTS, HIV Env fusion)
O=C(C[C@H]1C=C[C@H](NC(=O)Nc2ccccc2F)[C@H](CO)O1)NCc1ccc(Cl)cc1	none (no result: miR122 inh)
COc1cc(CN2C[C@@H]3N[C@H](C2)C3c2ccc(/C=C/c3ccccc3)cc2)cc(OC)c1 (some centres not stated)	INS-1E GSIS act 84! (no result: miR122 inh, Statin myotox sup, HIV Env fusion)
COc1cc2c(cc1OC)C(c1ccc(-c3ccc(Cl)c(Cl)c3)o1)=NCC2	HIV Env fusion 82.8 (no result: EWS-Fli block, INS-1E GSIS act, PAX8 inh HTS)

From PubChem
